PI4K2A inh: blocks human PI4K2A kinase activity. purified PI4K2A, ADP-Glo luminescence, 1 h; active compounds read low. activity change, negative = inhibition, % at 76.9 µM. 420,000 compounds, 0.13% hits; in the data active means activity change below about -50%; inconclusive means mostly about -30% to -49%;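 further: -100% = wells without enzyme as full effect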
Target sequence (Q9BTU6 whole entry, looked up): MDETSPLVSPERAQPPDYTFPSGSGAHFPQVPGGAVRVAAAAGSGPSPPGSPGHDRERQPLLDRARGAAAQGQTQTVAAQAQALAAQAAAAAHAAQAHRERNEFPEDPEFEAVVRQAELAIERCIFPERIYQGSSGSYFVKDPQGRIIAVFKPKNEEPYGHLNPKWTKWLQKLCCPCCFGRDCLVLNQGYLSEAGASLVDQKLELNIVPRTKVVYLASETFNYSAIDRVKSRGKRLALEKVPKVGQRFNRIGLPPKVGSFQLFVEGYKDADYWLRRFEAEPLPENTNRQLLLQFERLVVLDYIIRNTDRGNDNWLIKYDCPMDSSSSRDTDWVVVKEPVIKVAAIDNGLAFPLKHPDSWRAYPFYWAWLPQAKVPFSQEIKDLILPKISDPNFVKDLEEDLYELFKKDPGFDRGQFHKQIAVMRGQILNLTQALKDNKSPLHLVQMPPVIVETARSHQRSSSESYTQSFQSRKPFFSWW
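Compounds are screened against recombinant PI4K2A using PI as substrate and ATP, the latter dispensed at 300 microM. Reactions run one hour at ambient temperature before ADP-Glo detection; full inhibition defined by wells lacking enzyme.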
KB-3-1 cytotox: KB-3-1 parental cell cytotoxicity | 400,000 compounds, 1.4% hits | KB-3-1 viability, CellTiter-Glo ATP luminescence, 72 h | Potency, µM (top dose mostly 46.1 µM), actives largely listed as cytotoxic; further: potency means the concentration at half of the fitted maximal effect; nearly all actives have a fitted effect of over 60% in size
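Screening of KB-3-1 cells (DMEM, 10% FBS, phenol-red free) ran from lowest to highest compound concentration; after 72 h at 37 °C viability was read luminescently and curves fitted.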
KB-V1 cytotox: kills drug-selected multidrug resistant KB-V1 cells; KB-V1 MDR cells viability, CellTiter-Glo, 72 h; Potency, µM (doses to about 46.1 µM), hits mostly cytotoxic; 400,000 compounds, 3.4% hits; AID 1347076; further: potency means the concentration at half of the fitted maximal effect; nearly all actives have a fitted effect of over 60% in size
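Following 72 h at 37 degrees C with compound, KB-V1 cell viability was read by CellTiter-Glo luminescence, medium being phenol-red-free DMEM plus 10% FBS; concentration-response parameters came from normalized, curve-fitted qHTS data.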
Nrf2 inh: Nrf2 pathway inhibition; Potency, µM (top dose mostly 46 µM), inactives show at the highest dose activity change, negative = inhibition, usual class: inhibitors; A549 ARE-Fluc reporter, luciferase luminescence, 18-24 h; 360,000 compounds, 2.1% hits; further: potency means the concentration at half of the fitted maximal effect; nearly all actives have a fitted effect of over 60% in size
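Quantitative HTS in A549 cells stably bearing an antioxidant response element-firefly luciferase construct. Inhibition of Nrf2-driven transcription was scored by luminescence after 18-24 h of compound exposure at 37 °C.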
A549 viability: A549 cytotoxicity, counter-screen for Nrf2 inhibitors. A549 ARE-Fluc cells, CellTiter-Fluor viability, 18-24 h. Potency, µM (series often up to 46 µM), without a hit: top-dose activity change, negative = cytotoxicity, usual class: inhibitors. 390,000 compounds, 0.16% hits. AID 504648; further: potency means the concentration at half of the fitted maximal effect
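Cytotoxicity counterscreen: CellTiter-Fluor fluorescence was measured in A549 ARE_Fluc cells after 18-24 h of compound exposure in a concentration series. The subsequent BugLite luminescent read reports ARE-luciferase activity.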
Giardia kill: Giardia lamblia killing. AID 540267. activity change, % at 7.66 µM, hits read low. 340,000 compounds, 0.15% hits. Giardia lamblia trophozoite viability; in the data active means activity change below about -80%; inconclusive means between about -30% and that limit;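 further: parasites exposed to compound for two days anaerobically before the ATP read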
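Trophozoite viability was measured as ATP-dependent luminescence, read 15-30 min after reagent addition. Before that, parasites at 100 cells/well were exposed to compounds for 48 h, anaerobically, at 37 deg C.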
Active calls of the source: *; i = inactive; ? = inconclusive; nt = no result given; ! = not active in a repeat; [ ] = remark or other dose. Compounds with a hit are over-represented: about 5.7% of the library has one in this group of screens. Unless noted, the call rests on the fitted dose curve; in most records, active means well fitted curve in the direction sought with a large enough effect; inconclusive means small, poorly fitted or top-dose-only effect, or another doubt; inactive means no such curve, though single readings can be large; an effect the other way counts as inactive or inconclusive. Unless noted, on the % scale 0 is the no-effect control and ±100 the full control effect.

SMILES	PI4K2A inh	KB-3-1 cytotox	KB-V1 cytotox	Nrf2 inh	A549 viability	Giardia kill
COc1ccc(OCc2cc(C(=O)NC3Cc4ccccc4C3)no2)c(Cl)c1	0.9	4.61µM*	?	?	-5.3%	1.2
Cc1c(C(=O)N(C)C)sc(NC(=O)c2cccc([N+](=O)[O-])c2)c1C#N	-2.6	i	i	2.8%	-17.2%	-7.3
CCn1c(Cc2cccs2)nnc1SCC(=O)Nc1ccccc1-c1ccccc1	0.3	nt	nt	nt	nt	nt
CC1(C)CC(=O)C=C(c2ccc(-c3ccc4[nH]ccc4c3)cc2)C1=O	-0.5	8.2µM*	?	nt	nt	nt
O=C(Nc1ccccn1)c1cccs1	4.8	?	i	?	-2.0%	4.0
Cc1cc(/C=N/n2cnnc2)c(C)n1-c1ccc(Cl)cc1Cl	7.8	i	i	?	-0.3%[1.84 µM]	2.6
CN(Cc1nc2ccccc2c(=O)[nH]1)C(=O)c1ccc(S(=O)(=O)N(C)C)cc1	-3.3	i	i	-15.9%	-0.2%	-7.8
COc1ccc(CC(=O)Nc2ccc3nc(Nc4cccc(Cl)c4)cc(C)c3c2)cc1OC	-6.7	?	?	16.4µM*	-7.6%	nt
Cc1nn(C)c(C)c1NC(=O)CCl	-21.4	11.6µM*	i	-2.4%	-14.6%	19.6
C(=N\Nc1nc(Nc2ccccc2)nc(N2CCOCC2)n1)/c1c[nH]c2ccccc12	4.4	?	23.1µM*	?	?	19.9
COc1ccc(C2C(C#N)=C(N)Oc3cc(N)ccc32)cc1 (configuration not stated)	-1.0	i	i	-4.6%	-6.9%	0.5
C=C[C@]1(C)C=C2C(=O)[C@@]3(O)OC(=O)[C@@]4(CCCC(C)(C)[C@H]34)[C@@]2(O)CC1	-19.2	4.61µM*	?	nt	nt	nt
COc1cccc(NC(=O)CSc2nnc(Cc3cccs3)n2-c2ccc(C)cc2)c1	-1.7	i	8.2µM*	nt	-14.2%	6.1
O=C(NCc1ccccc1)c1nc(S(=O)(=O)Cc2ccc(F)cc2)ncc1Cl	4.2	nt	nt	25.9µM*	?	nt
O=S(=O)(c1ccc2oc3ccccc3c2c1)N1CCCC1	-7.8	i	i	-16.2%	-1.4%	-1.2
CC(=O)OCC1OC(n2ccc3ccccc32)C(OC(C)=O)C(OC(C)=O)C1OC(C)=O (configuration not stated)	-14.8	i	i	25.6%	-3.1%	-10.2
CC(C)(C)c1ccc(C(=O)NNC(=O)c2cccc(Br)c2)cc1	-1.1	i	i	nt	-12.2%	-2.8
COc1cc(OC)cc(C(=O)Nc2nc(-c3ccccc3)c(-c3ccccc3)o2)c1	-3.3	?	i	18.4µM*	?	-22.7
Cn1c(=O)c(C(=O)CN2CCCCCC2)c(N)n(Cc2ccccc2)c1=O	2.0	i	i	?	1.0%	-12.4
COc1ccc(S(=O)(=O)Nc2ccc3c(c2)OCCO3)cc1OC	3.3	i	i	-22.7%	5.2%	?
O=C1CCc2cc(S(=O)(=O)Nc3cccc(F)c3)ccc2N1	nt	nt	nt	?	0.3%	nt
O=c1cc(-c2ccccc2Cl)oc2c(NS(=O)(=O)c3cc(Cl)cc(Cl)c3O)ccc(O)c12	-1.3	?	18.4µM*	?	-19.0%	-14.5
CCOC(=O)c1c(C)oc2ccc(N(C(C)=O)S(=O)(=O)c3c(C)cc(C)cc3C)cc12	6.6	23.1µM*	4.11µM*	-4.2%	-0.8%	nt
CCCCNC(=NCc1cccc(C(F)(F)F)c1)Nc1ccccc1	0.4	?	20.6µM*	?	1.0%	1.4
Cc1cccc(C(=O)NCCc2nc3ccccc3n2CCC(C)C)c1	1.4	i	i	-13.4%	-12.4%	nt
O=C(OCC#CCSc1nnc(-c2cccc3ccccc23)o1)C1CCC1	-3.1	nt	nt	6.9%	0.6%	nt
COc1ccc(/C=N/NC(=O)c2[nH]c3ccc(Br)cc3c2-c2ccccc2)c(C(=O)O)c1OC	0.9	i	i	-1.0%	3.1%	7.4

Screening results from PubChem.
